Bioassay records (PubChem BioAssay)
The sample as a whole holds a higher share of hits than the screen did.
ROC1-CUL1 inh: blocks human RBX1-Cullin-1 di-ubiquitin formation. actives 0.6% (n = 140,000). in vitro K48 di-Ub FRET, acceptor:donor ratio, 45 min. P62877+Q13616. inhibition, % at 10 µM; in the data active means inhibition above about 25%
Target sequence (P62877 whole entry, looked up): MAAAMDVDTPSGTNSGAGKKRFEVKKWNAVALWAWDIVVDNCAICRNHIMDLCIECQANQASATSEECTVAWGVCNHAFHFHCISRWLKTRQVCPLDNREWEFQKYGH
Target sequence (Q13616 whole entry, looked up): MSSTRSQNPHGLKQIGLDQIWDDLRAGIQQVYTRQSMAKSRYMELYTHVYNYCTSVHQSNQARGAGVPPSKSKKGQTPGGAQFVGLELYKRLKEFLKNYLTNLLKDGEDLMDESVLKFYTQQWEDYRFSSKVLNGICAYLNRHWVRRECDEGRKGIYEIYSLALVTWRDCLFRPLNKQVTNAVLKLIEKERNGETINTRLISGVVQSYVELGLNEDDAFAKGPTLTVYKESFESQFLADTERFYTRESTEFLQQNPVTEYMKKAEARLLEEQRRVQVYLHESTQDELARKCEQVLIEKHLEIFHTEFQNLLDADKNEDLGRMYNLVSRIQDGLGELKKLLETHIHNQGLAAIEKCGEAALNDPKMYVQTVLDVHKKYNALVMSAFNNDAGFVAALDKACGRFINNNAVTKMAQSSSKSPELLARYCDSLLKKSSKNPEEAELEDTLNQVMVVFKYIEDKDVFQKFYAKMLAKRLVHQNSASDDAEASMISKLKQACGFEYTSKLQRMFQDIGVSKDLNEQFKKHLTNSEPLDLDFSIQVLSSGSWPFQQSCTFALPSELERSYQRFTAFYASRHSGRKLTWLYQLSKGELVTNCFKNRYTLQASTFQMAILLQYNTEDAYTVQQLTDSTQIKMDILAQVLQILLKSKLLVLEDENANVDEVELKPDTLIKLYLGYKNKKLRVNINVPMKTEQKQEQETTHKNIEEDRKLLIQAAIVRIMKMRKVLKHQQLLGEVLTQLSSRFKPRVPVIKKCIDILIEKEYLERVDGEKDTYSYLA
* marks the source's active call; other numbers are inactive results.

SMILES | ROC1-CUL1 inh
CCCC(=O)Nc1cc(Cl)ccc1N1CCN(C(=O)C(C)C)CC1 | 4
Cc1ccc(N=C2NC(=O)CC(C(=O)Nc3ccc(F)c(Cl)c3)S2)cc1 (stereo unspecified) | -3
Cc1ccc(NC(=O)CSc2nnc(Cc3ccccc3)o2)cc1C | 11
CC1(C)CC(=O)C(C2(O)C(=O)c3ccccc3C2=O)C(=O)C1 | -15
CCC(=O)OC1C(OC(=O)CC)C(OC(=O)CC)C(OC(=O)CC)C(OC(=O)CC)C1OC(=O)CC (stereo unspecified) | 5
CCC(C)N1C(=O)S/C(=C/c2ccc(-c3cc(C(=O)O)ccc3Cl)o2)C1=O (stereo unspecified) | 15
C/C(=N\Nc1nc(-c2ccc(Cl)cc2)c(-c2ccccc2)s1)c1ccc(Br)cc1 | -9
O=C(O)c1cc2oc3ccccc3c3ccccc3oc2cc1C(=O)Nc1cccc(Cl)c1 | 40*
CC(=O)Nc1ccc2occc2c1 | -12
O=[N+]([O-])c1ccc(N/N=C/c2cccn2-c2ccccc2)nc1 | 1
Cc1[nH][nH]c(=O)c1C(c1c(C)[nH][nH]c1=O)c1cn(Cc2cccc3ccccc23)c2ccccc12 | 39*
CCCOC(=O)c1cc(-c2ccc(/C=C3/C(=O)NN(c4ccc(CC)cc4)C3=O)o2)ccc1Cl | 11
O=C1C(=Nc2ccc(F)cc2)C(N2CCOCC2)C(=O)c2ccccc21 (stereo unspecified) | 50*
COc1ccc(N2C(=O)C(=Nc3ccc(C)c(Cl)c3)C(Cl)C2=O)cc1 (stereo unspecified) | 14
CC1S/C(=N/N=C/c2ccccc2F)NC1=O (stereo unspecified) | 4
Cc1cccc(-n2c(SCC(=O)Nc3cccc(C(F)(F)F)c3)nc3sc4c(c3c2=O)CCCC4)c1 | 0
O=C1c2cc(Cl)ccc2OCC1Br (stereo unspecified) | -6
Cc1ncc2c(c1CNC(=O)/C=C/c1cccs1)CCN(C(=O)Cc1ccc(F)c(F)c1)C2 | 9
C=CCOc1c(Br)cc(CNc2ccc(C(=O)O)cc2)cc1OCC | 9
Cc1ccc(CNS(=O)(=O)c2ccc3ccccc3c2)cc1 | -1
O=C(N/N=C/c1cccc(Cl)c1)c1cc2c(ccc3ccccc32)o1 | -5
O=C(Nc1ccc2cc3ccc(NC(=O)c4ccc(=O)oc4)cc3nc2c1)c1ccc(=O)oc1 | 40*
CC(=O)Nc1cccc2c1C(=O)N(c1cccc(C(=O)O)c1)C2=O | -15
C=CCOc1c(Br)cc(/C=C2\SC(=O)N(Cc3ccc(F)cc3)C2=O)cc1OCC | -2
CCOc1ccc(-c2cn3c(n2)sc2cc(C(=O)NCCCN4CCCCCC4)ccc23)cc1 | 42*
SMILES | ROC1-CUL1 inh
CCOc1ccccc1N1CCN(C(=O)/C=C/c2ccc(Br)cc2)CC1 | -8
Nc1c(C(=O)Nc2ccccc2C(=O)O)sc2nc3c(cc12)CCCCC3 | 35*
Cc1cccc(C(=O)N2CCC(C3(Cc4ccc(F)cc4)NC(=O)N(CC4CC4)C3=O)CC2)c1C (stereo unspecified) | 0
CN(C)c1ccc(/C=C\c2ccccc2)cc1 | 4
CC(=O)Nc1ccc(-n2cccc2)cc1 | -3
N#Cc1c(N)[n+]([O-])c2cc(NCCO)c(F)cc2[n+]1[O-] | 28*
CCOc1cc(CN2CCC3(CC2)c2ccccc2[C@@H](NC(=O)CSC)[C@@H]3OC)ccc1O | -3
Cc1ccc(NC(=O)CNc2ccccc2)cc1 | -5
Cc1nnc(SCC(=O)N2CCCC(CCc3ccccc3C)C2)o1 (stereo unspecified) | -5
CN(C)CCC1CN(Cc2nc3c(s2)CCCC3)CCO1 (stereo unspecified) | -5
C=CCN1C(=O)/C(=C\c2ccc(N(C)C)cc2)N=C1SCC(=O)Nc1ccccc1 | 13
CC1C(=NC(=O)CSc2nc(-c3ccccc3)c(-c3ccccc3)o2)C(=O)N(c2ccccc2)N1C (stereo unspecified) | 52*
Cc1c(Br)sc2sc3ccccc3c12 | 0
Cc1cc(/C=c2/sc3n(c2=O)C(c2ccc(F)cc2)C2=C(N=3)c3ccccc3CC2)c(C)n1-c1ccc(C(=O)O)cc1 (stereo unspecified) | 0
CCCCN(Cc1ccccc1)C(=O)CCC1(Cc2ccc(SC)cc2)CCC(=O)N1 (stereo unspecified) | 4
COc1cc(C(O)c2cc3c(cc2CO)OCO3)cc(OC)c1OC (stereo unspecified) | 2
CCCCCCCCCCOc1ccc(N=CC=Nc2ccc(OCCCCCCCCCC)cc2)cc1 | 2
CCOc1cc(/C=C2\C(=O)NN(c3ccccc3)C2=O)cc(Cl)c1OCCOc1ccc(C)cc1C | 14
COc1cc(/C=C2\C(=O)NN(c3ccccc3)C2=O)cc(Cl)c1OCc1ccc(Cl)c(Cl)c1 | 57*
Cc1cccc(-c2nc3cc(N=Cc4c(C)cc(O)c(C)c4O)ccc3o2)c1 | 1
Cc1cc(C)n(-c2cccc(C(=O)NCC3Cc4cc(F)cc(-c5cccnc5)c4O3)c2)n1 (stereo unspecified) | -1
CC(C)(C)NC(=O)c1ccc(S(=O)(=O)N2CCCC2C(=O)NC(C)(C)C)cc1 (stereo unspecified) | 0
COc1ccc(/C=C2/C(=O)NN(c3ccc(Br)cc3)C2=O)cc1 | 7
Cc1cc(/C=C2\C(=O)NC(=S)N(c3ccc(Cl)cc3)C2=O)c(C)n1-c1sc2c(c1C(=O)Nc1ccccc1)CCCC2 | 41*
CC(=O)c1coc2ccc3ccccc3c2c1=O | 6
SMILES | ROC1-CUL1 inh
CCOC(=O)c1ccc(N2C(=O)c3ccc(C(=O)Nc4ccc(O)cc4C(=O)O)cc3C2=O)cc1 | 69*
O=C(Oc1cc(=O)n(-c2ccccc2)c2c1CCCC2)c1ccccc1 | 5
Nc1ccc(Br)c2cccnc12 | 62*
COc1cc(C(=O)Oc2ccccc2C(C)=O)cc(OC)c1OC | -6
O=C(CSc1nnc2sc3ccccc3n12)Nc1c(Cl)cc(Cl)cc1Cl | 9
CCN(CC)c1ccc(C=C2C(=O)N(c3ccccc3)C(=O)N(c3ccccc3)C2=O)cc1 | -35
CCc1cc(C(=O)NC2CC(=O)N(CC3CCCCC3)C2)on1 (stereo unspecified) | -10
O=c1cc(C2Cc3ccccc3C2)nc2nc(C3CCCCC3)[nH]n12 | 9
CCN1C(=O)N=C(Cc2cc(Cl)ccc2OC)C1=O | -1
COCCN(CC1CCN(Cc2ccccc2OC)CC1)C(=O)C1CCOC1 (stereo unspecified) | -12
CCc1nnc(NC(=O)CCSCCC(=O)Nc2nnc(CC)s2)s1 | 37*
CCCCCCN1C(=O)C2=C(c3cc(O)cc(O)c3)N(CCCCCC)C(=O)C2=C1c1cc(O)cc(O)c1 | 46*
CCOc1cc(C(=O)Nc2ccccc2Oc2ccccc2)cc(OCC)c1OCC | -3
CCCCCCCC(=O)N=C1C(=O)N(c2ccccc2)N(C)C1C (stereo unspecified) | 11
COc1ccc2c(=O)c(Br)cccc2c1OC | 3
CCCCC1(C)OC(=O)C(=Cc2ccc(-c3cc(C(=O)O)ccc3Cl)o2)C(=O)O1 (stereo unspecified) | 85*
CN1C(=O)C(C=NCc2ccccc2)c2ccccc21 (stereo unspecified) | -2
CCn1ccnc1CN1CCC(C2CCN(CC(C)(C)C)C2)CC1 (stereo unspecified) | 0
CCc1nc2cc(C(=O)N3C[C@@H](C)O[C@@H](C)C3)cc(NC(=O)c3ccccc3OC)c2n1C | -2
C/C=C/c1nc(SC)c(C#N)c(=O)[nH]1 | 62*
CC(c1ccccc1)N1C(=O)c2ccc(C(=O)Nc3ccc(Br)cc3C(=O)O)cc2C1=O (stereo unspecified) | 39*
Cc1cc(Br)c(NC(=O)CN2CCC(C)CC2)cc1C | 5
O=C1c2ccccc2C(=O)C1C(c1ccc(F)cc1)c1ccc(F)cc1 | 13
CCN(CC)c1ccc(/C=N/NC(=O)CSc2nnc(CNc3ccccc3)n2-c2ccccc2)cc1 | -7
CC(=O)Nc1sc2c(c1C(=O)c1ccccc1)CCCC2 | -2
COc1ccc(S(=O)(=O)Nc2cc(SCc3ccccc3)c(O)c3ccccc23)cc1 | 2
COc1cc(Br)cc(/C=C2/C(=O)NC(=O)N(c3cc(C)cc(C)c3)C2=O)c1O | 5
